OvCa metastasis: inhibitors of ovarian cancer cell adhesion and invasion in omental model | AID 1963576 | Potency, µM (top dose mostly 45.8 µM), usual class: inhibitors | actives 0.1% (n = 46,000) | SKOV3ip1-GFP adhesion/invasion on 3D omental model, fluorescence; further: nearly all actives have a fitted effect of over 65% in size
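qHTS, 4-pt dose (0.36-46 umol/L); SKOV3ip1-GFP, 1,200 cells/well, no FBS; primary omental fibroblast/mesothelial co-culture 48 h pre-grown; 2 h RT + 16 h 37 C; PBS wash, 4% PFA; GFP count 488/509 nm.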
GALC G270D act: enhancers of human galactocerebrosidase G270D mutant activity in cells; 145M-Twi-hGALC-G270D cells (Twitcher mouse brain line with human GALC G270D), HMU-beta-Gal fluorescence, 48 h; actives 0.1% (n = 45,000); Potency, µM (top dose mostly 57.5 µM), hits mostly activators; AID 1159614; further: nearly all actives have a fitted effect of over 65% in size
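Brain-derived Twitcher mouse 145M-Twi cells stably expressing human GALC-G270D or wild-type GALC, treated live, then residual GALC activity read by fluorescence of HMU-b-Gal substrate (0.1 mM final) in citrate-phosphate buffer pH 5.2 with sodium taurocholate. Signal increase indicates enhancement.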
DRV1 agonist: agonists of human resolvin D1 receptor DRV1 (GPR32); O75388; CHO-K1 GPR32 beta-arrestin PathHunter luminescence, 90 min; zero percent set by DMSO-only wells; activation, % at 76.9 µM; actives 2.5% (n = 48,000);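 active means activation of at least 60% and not above a set upper limit, about 1 call in 100 departs from these limits; inconclusive means activation of 40% to 60%, or above that upper limit; inactive means activation under 40%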
Target sequence (O75388 whole entry, looked up): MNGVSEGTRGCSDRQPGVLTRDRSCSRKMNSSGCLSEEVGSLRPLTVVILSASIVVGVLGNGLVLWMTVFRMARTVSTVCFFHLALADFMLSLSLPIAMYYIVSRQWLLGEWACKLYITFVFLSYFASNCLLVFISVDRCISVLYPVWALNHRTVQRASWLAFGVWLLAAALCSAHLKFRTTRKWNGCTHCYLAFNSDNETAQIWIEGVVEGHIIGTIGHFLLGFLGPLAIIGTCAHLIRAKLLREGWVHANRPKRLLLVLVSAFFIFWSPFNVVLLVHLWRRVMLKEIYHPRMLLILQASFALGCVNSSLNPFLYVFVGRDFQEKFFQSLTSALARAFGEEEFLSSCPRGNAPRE
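Readings come from a cell-based beta-arrestin complementation format: CHO-K1 GPR32 stable cells (2,500/well) treated 90 min with compounds, then beta-Gal substrate added for 1 h before chemiluminescence imaging.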
p53null 32C tox: selectivity test: cytotoxicity in p53 null cells, permissive temperature | actives 0.62% (n = 55,000) | H1299-neo p53 null cells, ATP luminescence, 24 h, 32C | Potency, µM (doses to about 46.1 µM), most hits filed as cytotoxic; further: nearly all actives have a fitted effect of over 55% in size
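We seeded p53-null H1299-neo cells, incubated them overnight at 37C, and added compounds across a range up to 46 uM. After 24 hours at 32C, ATP reagent was applied for 20 min at room temperature and luminescence recorded.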
NTMT1 inh: NTMT1 methyltransferase inhibition; NTMT1 MTase-Glo SAH luminescence, purified enzyme; Q9BV86; AID 1645870; actives 2.5% (n = 59,000); Potency, µM (highest dose often 114 µM), actives largely listed as inhibitors; further: nearly all actives have a fitted effect of over 65% in size
Target sequence (Q9BV86 whole entry, looked up): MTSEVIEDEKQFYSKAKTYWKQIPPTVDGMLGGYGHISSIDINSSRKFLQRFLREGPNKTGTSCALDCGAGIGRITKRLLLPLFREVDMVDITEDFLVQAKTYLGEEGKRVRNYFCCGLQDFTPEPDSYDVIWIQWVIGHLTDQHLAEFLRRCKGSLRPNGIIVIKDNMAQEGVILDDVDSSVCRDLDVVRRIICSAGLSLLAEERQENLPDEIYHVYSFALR
p53null 39C tox: kills p53 null cells at the nonpermissive temperature; H1299 p53-null (neo) cells, 39C, ATPlite viability, 24 h; Potency, µM (top dose mostly 46.1 µM), hits mostly cytotoxic; actives 0.97% (n = 55,000); further: nearly all actives have a fitted effect of over 50% in size
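Concentration-response (up to 46 uM) was run for 24 h at the nonpermissive 39C on H1299-p53A138V or H1299-neo cells. ATP content was measured with ATPlite luminescence. AC50 values were Hill-modeled after normalizing between DMSO and 100 uM tamoxifen killing.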
Hits are given with their value; – = inactive; ? = inconclusive; · = not tested or not shown; ! = repeats disagree; [ ] = another dose, or the depositor's remark. Rows were chosen to be rich in hits. Some 4% of all compounds tested hit in one or more screens of this group. Unless noted, the call rests on the fitted dose curve; in most records, active means well fitted curve in the direction sought with a large enough effect; inconclusive means small, poorly fitted or top-dose-only effect, or another doubt; inactive means no such curve, though single readings can be large; an effect the other way counts as inactive or inconclusive.

SMILES	OvCa metastasis	GALC G270D act	DRV1 agonist	p53null 32C tox	NTMT1 inh	p53null 39C tox
Cc1ccccc1-c1noc(CSc2nc3ccccc3[nH]2)n1	–	–	–	–	–	–
CC1CCCN(C(=O)CSc2c3c(nc4cc(Cl)ccc24)CCCC3)C1 (stereo unspecified)	–	–	–	–	–	16µM
CCOC(=O)c1nn(-c2ccccc2)c(=O)c2c(N)scc12	·	·	·	·	50.1µM	·
CCOC(=O)N1CCN(c2cc(C)nc3nc(C)nn23)CC1	·	·	·	–	·	–
CNc1oc(-c2ccc3cnccc3c2)nc1C#N	·	·	·	·	–	·
CCNC(=O)C1CCN(C(=O)C(C)(C)NC(=O)Nc2ccccc2Cl)CC1	·	·	·	·	–	·
Cc1ccc(Cl)cc1-n1ncc2c(Nc3cccc(C)c3C)ncnc21	–	–	–	–	5.6µM	–
Cc1cccc(NC(=O)Cn2nnc(C(=O)Nc3ccc(F)c(Cl)c3)c2N)c1	–	–	–	–	–	–
Cc1ccc(S(=O)(=O)NCCc2csc(-c3ccc(Cl)cc3)n2)cc1	–	–	?	–	–	–
CCN(CCCNC(=O)c1cc2c(=O)[nH]c3ccc(C)cc3c2s1)Cc1ccccc1	?	–	–	?	50µM	?
CCOC(=O)C1CCC(C(=O)Nc2ccc([S+](=O)([O-])Nc3nccs3)cc2)CC1 (stereo unspecified)	·	·	·	·	–	·
CCOc1ccc(OCC)c(Nc2nc3ccccc3c3nnc(C)n23)c1	–	–	–	–	–	–
Oc1cccc(-c2nc(N3CCOCC3)c3sccc3n2)c1	·	·	·	·	40µM	·
Clc1cccc(N2CCN(c3ncnc4c3nc3n4CCCC3)CC2)c1	–	–	–	–	50µM	–
Cc1ccc(Cn2c(C)c(CNCC(C)c3ccccc3)c(C(=O)O)c2C)cc1 (stereo unspecified)	–	–	75	–	–	–
C=CC(=O)N1CCCC(n2nc(-c3ccc(Oc4ccccc4)cc3)c3c(N)ncnc32)C1 (stereo unspecified)	·	·	·	·	–	·
CCOc1ccc(C(=O)NCCc2sc(-c3cccc(F)c3)nc2C)cc1OCC	–	–	–	–	–	–
CCCC(=O)Nc1ccc(O)c(C(C)=O)c1	·	–	–	·	–	·
O=[S+]([O-])(Nc1ccc(-c2nc3ccccc3[nH]2)cc1)c1ccc2c(c1)CCO2	·	·	·	·	–	·
CC(C)C1=CC2=CCC3[C@](C)(CCC[C@@]3(C)C(=O)O)C2CC1O (stereo partly specified)	·	·	·	·	–	·
Cc1ccc(OCC(=O)Nc2cc(-c3nc4ccccc4[nH]3)ccc2C)c(C)c1	–	–	–	–	?	–
CN(CC(=O)Nc1ccc(N2CCOCC2)cc1)Cc1cccc2ccccc12	·	·	·	·	–	·
Cc1cc(NC(=O)C2CCCN(S(=O)(=O)c3ccc(Br)s3)C2)ccc1Br (stereo unspecified)	–	–	–	–	–	–
Cc1cc(CO)c(O)c(C(=O)CC2CC(=O)NC(=O)C2)c1	·	·	·	·	–	·
Cc1ccc(NC(=O)Cn2c(=O)oc3cc(S(=O)(=O)N4CCCCC4)ccc32)c(Cl)c1	–	–	111	–	–	?
SMILES	OvCa metastasis	GALC G270D act	DRV1 agonist	p53null 32C tox	NTMT1 inh	p53null 39C tox
Cc1[nH]c2ccc(C(=O)NCCc3ccccc3Cl)cc2c1C	–	–	–	–	89µM	–
Cc1[nH]c2ccc(F)cc2c1-c1nc2c3cccnc3c3ncccc3c2[nH]1	·	·	·	·	–	·
Cc1cc(C)cc(NC(=S)N2CCN(c3ncccn3)CC2)c1	·	·	·	·	·	–[1.84 µM]
Cc1ccc(N2CC(c3nc(-c4ccc(Cl)cc4)no3)CC2=O)cc1F (stereo unspecified)	–	–	–	–	–	–
CC(=O)c1cc(-c2ccccc2)n(CC(=O)NCc2ccccc2C)c1C	–	·	80	–	·	–
CCOc1cc(CNC2CCCC2)cc(Cl)c1OCc1ccc(Cl)cc1	·	·	·	·	–	·
Cc1noc(C)c1S(=O)(=O)Nc1ccc(C(=O)Nc2ccc(Br)cc2)cc1	–	–	95.4	–	–	–
CC(C)(C)OC(=O)NCCOCCOCCOc1cccc(-n2ncc3c2CCCC3NC(=O)c2ccccn2)c1 (stereo unspecified)	·	·	·	·	–	·
Cc1cc(C)cc(NC(=O)Cn2nnc(C(=O)Nc3cc(C)cc(C)c3)c2N)c1	?	–	83.6	–	–	?
COc1cc(CNCCSc2nnnn2C)cc(Cl)c1OCc1ccccc1	–	–	89	–	–	–
Oc1cccc(Nc2cc(-c3ccccc3)ncn2)c1	–	–	–	–	40µM	?
COc1ccc(CCNc2ncnc3c2cnn3-c2ccc(F)cc2)cc1	–	–	66	–	–	–
Cc1cc(Nc2ncnc3ccc(-c4ccc(CNCCS(C)(=O)=O)o4)cc23)ccc1Oc1ccn2ncnc2c1	–	·	·	·	21.5µM!	·
Cc1ccc(S(=O)(=O)NCCc2csc(-c3cccc(F)c3)n2)cc1	–	–	80.0	–	–	?
COC(=O)[C@@H](NC(=O)[C@H](CC(C)C)NC(=O)N(Cc1ccccc1)C[C@@H](O)[C@H](Cc1ccccc1)NC(=O)OC(C)(C)C)C(C)C	·	·	·	·	–[12.6 µM]	·
C1=C/COCc2cc(ccc2OCCN2CCCC2)Nc2nccc(n2)-c2cccc(c2)COC/1	·	·	·	·	25µM	·
CN(Cc1ccccc1)C(=O)CSc1c2c(nc3ccc(Cl)cc13)CCCC2	?	–	–	?	–	13µM
CCOC(=O)C(CCc1ccccc1)NC(C)C(=O)N1C(=O)N(C)CC1C(=O)O (stereo unspecified)	·	·	·	·	–	·
Cc1ccc(-n2ncc3c(Nc4cccc(Cl)c4)ncnc32)c(C)c1	10µM	–	–	–	–	–
Cc1ccc(C(=O)NCCc2csc(-c3cccc(F)c3)n2)cc1C	–	–	60.5	–	–	–
N#Cc1ccccc1NC(=O)c1ccc2c(Cl)c3c(nc2c1)CCCC3	·	·	·	–	·	–

High-throughput results deposited in PubChem by National Center for Advancing Translational Sciences (NCATS).
